Out of some 5,500 compounds screened, about 2,000 (36%) were called active. Not shown: some 18% with an inconclusive outcome. Rule as the data show it: active = normalized growth mostly below about 0.91 (no sharp cut-off); inconclusive = no clear call, values can overlap the other calls; inactive = mostly above about 0.92. Some of the results follow.
Assay: chemical genetic growth profiling, strain panel (AID 1159580);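 also: tested at 20 µM; growth read once vehicle control cultures reached saturation at 30 °C; 1 = growth at the plate median or of vehicle wells; lower values mean less growth of the strain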
Conditions: S. cerevisiae deletion strains, growth OD
[1] = locus YAR019C, strain CDC15, stronger effect = lower value
[2] = locus YBL105C, strain PKC1, stronger effect = lower value
[3] = locus YBR135W, strain CKS1, stronger effect = lower value
[4] = locus YBR136W, strain MEC1, stronger effect = lower value
[5] = locus YBR160W, strain CDC28, stronger effect = lower value
[6] = locus YDL017W, strain CDC7, stronger effect = lower value
[7] = locus YDL028C, strain MPS1, stronger effect = lower value
[8] = locus YDL101C, strain DUN1, stronger effect = lower value
[9] = locus YDL108W, strain KIN28, stronger effect = lower value
[10] = locus YDL132W, strain cdc53, stronger effect = lower value
[11] = locus YDL214C, strain PRR2, stronger effect = lower value
[12] = locus YDR052C, strain DBF4, stronger effect = lower value
[13] = locus YDR054C, strain cdc34, stronger effect = lower value
[14] = locus YDR226W, strain ADK1, stronger effect = lower value
[15] = locus YDR477W, strain SNF1, stronger effect = lower value
[16] = locus YER123W, strain YCK3, stronger effect = lower value
[17] = locus YER133W, strain GLC7, stronger effect = lower value
[18] = locus YFL009W, strain cdc4, stronger effect = lower value
[19] = locus YFL029C, strain CAK1, stronger effect = lower value
[20] = locus YFR003C, strain YPI1, stronger effect = lower value
[21] = locus YFR019W, strain FAB1, stronger effect = lower value
[22] = locus YFR028C, strain CDC14, stronger effect = lower value
[23] = locus YGR040W, strain KSS1, stronger effect = lower value
[24] = locus YGR052W, strain FMP48, stronger effect = lower value
[25] = locus YGR092W, strain DBF2, stronger effect = lower value
[26] = locus YHR030C, strain SLT2, stronger effect = lower value
[27] = locus YHR079C, strain IRE1, stronger effect = lower value
[28] = locus YHR082C, strain KSP1, stronger effect = lower value
[29] = locus YHR205W, strain SCH9, stronger effect = lower value
[30] = locus YIL147C, strain SLN1, stronger effect = lower value
[31] = locus YJL095W, strain BCK1, stronger effect = lower value
[32] = locus YJL128C, strain PBS2, stronger effect = lower value
[33] = locus YJL157C, strain FAR1, stronger effect = lower value
[34] = locus YJR016C, strain ILV3, stronger effect = lower value
[35] = locus YJR066W, strain TOR1 (second series), stronger effect = lower value
[36] = locus YJR066W, strain TOR1, stronger effect = lower value
[37] = locus YKL048C, strain ELM1, stronger effect = lower value
[38] = locus YKL067W, strain YNK1, stronger effect = lower value
[39] = locus YKL101W, strain HSL1, stronger effect = lower value
[40] = locus YKL193C, strain SDS22, stronger effect = lower value
[41] = locus YKL203C, strain TOR2, stronger effect = lower value
[42] = locus YLR113W, strain HOG1, stronger effect = lower value
[43] = locus YLR133W, strain CKI1, stronger effect = lower value
[44] = locus YLR403W, strain SFP1, stronger effect = lower value
[45] = locus YML070W, strain DAK1, stronger effect = lower value
[46] = locus YMR001C, strain CDC5, stronger effect = lower value
[47] = locus YMR205C, strain PFK2 (second series), stronger effect = lower value
[48] = locus YMR277W, strain FCP1, stronger effect = lower value
[49] = locus YNL006W, strain LST8, stronger effect = lower value
[50] = locus YNL020C, strain ARK1, stronger effect = lower value
[51] = locus YNL161W, strain CBK1, stronger effect = lower value
[52] = locus YNL183C, strain NPR1, stronger effect = lower value
[53] = locus YNL207W, strain RIO2, stronger effect = lower value
[54] = locus YNL222W, strain SSU72, stronger effect = lower value
[55] = locus YNL307C, strain MCK1 (second series), stronger effect = lower value
[56] = locus YOL078W, strain AVO1, stronger effect = lower value
[57] = locus YOL136C, strain PFK27, stronger effect = lower value
[58] = locus YOR061W, strain CKA2, stronger effect = lower value
[59] = locus YOR119C, strain RIO1, stronger effect = lower value
[60] = locus YOR231W, strain MKK1, stronger effect = lower value
[61] = locus YOR329C, strain SCD5, stronger effect = lower value
[62] = locus YPL031C, strain PHO85, stronger effect = lower value
[63] = locus YPL153C, strain RAD53, stronger effect = lower value
[64] = locus YPL204W, strain HRR25, stronger effect = lower value
[65] = locus YPL209C, strain IPL1, stronger effect = lower value
[66] = locus YPL256C, strain CLN2, stronger effect = lower value
[67] = locus YPR025C, strain CCL1, stronger effect = lower value
[68] = locus YPR106W, strain ISR1, stronger effect = lower value
[69] = locus YPR111W, strain DBF20, stronger effect = lower value
[70] = strain NNK1, stronger effect = lower value
[71] = strain TSCII, stronger effect = lower value

Measured: normalized growth

CC(C)(C)c1cc2nc(C(F)(F)F)cc(NNC(=O)c3ccc(Cl)cc3)n2n1
inactive: [1] 0.978 | [2] 0.994 | [3] 0.977 | [4] 0.989 | [5] 0.978 | [6] 0.996 | [7] 0.984 | [8] 0.991 | [9] 0.981 | [10] 0.974 | [11] 1.01 | [12] 0.989 | [13] 0.978 | [14] 0.982 | [15] 1.03 | [16] 0.999 | [17] 1.03 | [18] 0.981 | [19] 0.981 | [20] 0.992 | [21] 0.966 | [22] 0.979 | [23] 1.01 | [24] 1.12 | [25] 0.952 | [26] 1.04 | [27] 0.989 | [28] 1.06 | [29] 0.99 | [30] 0.983 | [31] 0.991 | [32] 0.961 | [33] 1.02 | [34] 0.977 | [35] 0.991 | [36] 1.05 | [37] 0.986 | [38] 1 | [39] 1.01 | [40] 0.977 | [41] 1.07 | [42] 0.983 | [43] 0.995 | [44] 0.991 | [45] 1 | [46] 0.994 | [47] 1 | [48] 0.973 | [49] 0.988 | [50] 1.01 | [51] 0.991 | [52] 0.988 | [53] 0.981 | [54] 0.975 | [55] 1 | [56] 0.98 | [57] 1.01 | [58] 0.995 | [59] 1.11 | [60] 0.988 | [61] 0.997 | [62] 1.03 | [63] 1.03 | [64] 1.05 | [65] 0.988 | [66] 0.994 | [67] 0.988 | [68] 0.988 | [69] 0.976 | [70] 0.983 | [71] 0.984

CC(C)(C)c1csc(NC(=O)Nc2ccc(Cl)cc2)n1
active: [11] 0.684 | [15] 0.605 | [16] 0.466 | [17] 0.534 | [21] 0.722 | [23] 0.634 | [24] 0.304 | [25] 0.48 | [26] 0.39 | [27] 0.509 | [28] 0.466 | [31] 0.345 | [35] 0.625 | [36] 0.452 | [37] 0.609 | [38] 0.732 | [39] 0.441 | [41] 0.565 | [42] 0.28 | [43] 0.687 | [44] 0.601 | [45] 0.441 | [47] 0.705 | [50] 0.67 | [52] 0.281 | [55] 0.553 | [59] 0.524 | [60] 0.5 | [62] 0.43 | [63] 0.481 | [64] 0.529 | [66] 0.44
inactive: [1] 0.989 | [2] 0.972 | [3] 0.973 | [4] 0.976 | [5] 0.985 | [6] 0.982 | [7] 0.973 | [8] 0.974 | [9] 0.978 | [10] 0.974 | [12] 0.983 | [13] 0.974 | [14] 0.973 | [18] 0.972 | [19] 0.97 | [20] 0.981 | [22] 0.97 | [29] 0.583 | [30] 0.972 | [32] 0.905 | [33] 0.81 | [34] 0.981 | [40] 0.981 | [46] 0.97 | [48] 0.974 | [49] 0.979 | [51] 0.969 | [53] 0.97 | [54] 0.983 | [56] 0.982 | [57] 0.719 | [58] 0.732 | [61] 0.982 | [65] 0.98 | [67] 0.977 | [68] 0.97 | [69] 0.967 | [70] 0.953 | [71] 0.981

From PubChem BioAssay AID1159580 (chemical genetic matrix, 2015)
